The panel holds about 83,000 compounds, 20% with a hit somewhere; the sample as a whole holds those more often.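 Single-concentration screen, 48 h exposure, 96-well plates. Endpoint: percent growth. Below 10 = active.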 Calls of active or inactive are those of the source.
Tests used:
Assay in all cases: NCI-60 one-dose screen, 48 h (100 = growth as untreated, 0 = no growth, -100 = all killed)
NCI-H23 lung = conditions: 10 µM unless noted
NCI-H322M lung = conditions: 10 µM unless noted
HOP-62 NSCLC = conditions: 10 µM unless noted
NCI-H460 lung = conditions: 10 µM unless noted
HOP-92 NSCLC = conditions: 10 µM unless noted
NCI-H522 lung = conditions: 10 µM
A549/ATCC NSCLC = conditions: 10 µM unless noted
786-0 renal = conditions: 10 µM unless noted

Measured: growth

O=C(N/N=C(\CS(=O)(=O)c1ccccc1)c1cc2cc(Br)ccc2oc1=O)c1ccccc1
inactive: NCI-H23 lung 101% | NCI-H322M lung 104% | HOP-62 NSCLC 114% | NCI-H460 lung 99.7% | HOP-92 NSCLC 111% | NCI-H522 lung 94.9% | A549/ATCC NSCLC 95.3% | 786-0 renal 106%

O=C1CCC(N2C(=O)c3cccc(NCCOCCOCCNC(=O)c4cc5c(o4)C(=O)c4ccccc4C5=O)c3C2=O)C(=O)N1 (stereo unspecified)
inactive: HOP-92 NSCLC 60.4% | 786-0 renal 17.8%
active: NCI-H23 lung -53.9% | NCI-H322M lung -76.6% | HOP-62 NSCLC -58.2% | NCI-H460 lung -81.3% | NCI-H522 lung -55% | A549/ATCC NSCLC -30.2%

O=c1oc2ccccc2cc1-c1csc(N=Nc2c(O)[nH]c3ccc(Cl)cc23)n1
inactive: NCI-H23 lung 101% | NCI-H322M lung 105% | HOP-62 NSCLC 117% | NCI-H460 lung 99.9% | HOP-92 NSCLC 114% | NCI-H522 lung 98.4% | A549/ATCC NSCLC 89.6% | 786-0 renal 105%

NC(=S)N/N=C1\c2ccccc2-c2c(F)c(F)c(F)c(F)c21
inactive: NCI-H23 lung 72.4% | NCI-H322M lung 93.5% | HOP-62 NSCLC 75.6% | NCI-H460 lung 76.6% | HOP-92 NSCLC 87% | NCI-H522 lung 57.4% | A549/ATCC NSCLC 87.5% | 786-0 renal 88.8%

CC(=O)OC[C@H](O)[C@@]1(O)CC[C@H]2[C@@H]3CCC4=CC(=O)CC[C@]4(C)[C@H]3[C@@H](O)C[C@@]21C
inactive: NCI-H23 lung 103% | NCI-H322M lung 112% | HOP-62 NSCLC 115% | NCI-H460 lung 97.3% | HOP-92 NSCLC 81.7% | NCI-H522 lung 99.6% | A549/ATCC NSCLC 83.1% | 786-0 renal 104%

C=C1CC[C@@H]2[C@@](C)(CCC[C@]2(C)C(=O)O)[C@@H]1CC[C@H](CO)CCO
inactive: NCI-H23 lung 102% | NCI-H322M lung 101% | HOP-62 NSCLC 100% | NCI-H460 lung 113% | HOP-92 NSCLC 90% | NCI-H522 lung 85.6% | A549/ATCC NSCLC 102% | 786-0 renal 99.3%

Nc1cc2[nH]c(=O)c3ccccc3c2cc1Br
inactive: NCI-H23 lung 70.5% | NCI-H322M lung 86% | HOP-62 NSCLC 68.9% | NCI-H460 lung 67.3% | HOP-92 NSCLC 58.4% | NCI-H522 lung 90% | A549/ATCC NSCLC 84.5% | 786-0 renal 104%

COc1ccc(C2=NOC(CC(=O)N(CCO)CCO)C2)cc1OC1CCCC1 (stereo unspecified)
inactive: NCI-H23 lung 99.9% | NCI-H322M lung 107% | HOP-62 NSCLC 102% | NCI-H460 lung 103% | HOP-92 NSCLC 94.1% | NCI-H522 lung 98.3% | A549/ATCC NSCLC 95.5% | 786-0 renal 92.7%

CN1CCN(c2ccc3nc(-c4ccc5nc(-c6ccc(C(F)(F)F)cc6)[nH]c5c4)[nH]c3c2)CC1
inactive: NCI-H23 lung 68.2% | NCI-H322M lung 80.1% | HOP-62 NSCLC 51.3% | NCI-H460 lung 30.9% | HOP-92 NSCLC 59.3% | NCI-H522 lung 64.1% | A549/ATCC NSCLC 89.8% | 786-0 renal 69.6%

Cc1ccc(S(=O)(=O)N2CCc3ccc(O)c4c3C2Cc2ccc3c(c2-4)OCO3)cc1 (stereo unspecified)
inactive: NCI-H23 lung 26.5% | NCI-H322M lung 53.2% | HOP-62 NSCLC 33.8% | HOP-92 NSCLC 29.1% | A549/ATCC NSCLC 18.1% | 786-0 renal 12.6%
active: NCI-H460 lung 8.45% | NCI-H522 lung -19.8%

COC(=O)c1c2c(c(C)[n+]([O-])c1C)C(=O)C=C(NCc1cccc(OC)c1)C2=O
active: NCI-H23 lung -69.2% | NCI-H322M lung -19.6% | HOP-62 NSCLC -15.1% | NCI-H460 lung -41.6% | HOP-92 NSCLC -43.6% | NCI-H522 lung -54.7% | A549/ATCC NSCLC -52.1% | 786-0 renal -3.41%

O=S(=O)(Nc1ccccc1Cl)c1ccc(-c2cnc(C3CC3)o2)cc1
inactive: NCI-H23 lung 39.9% | NCI-H322M lung 42.3% | HOP-62 NSCLC 34.1% | NCI-H460 lung 18% | HOP-92 NSCLC 37.1% | NCI-H522 lung 10.9% | A549/ATCC NSCLC 31.4% | 786-0 renal 51.1%

O=c1oc2ccccc2cc1-c1csc(N/N=C/c2cc3ccccc3nc2Cl)n1
inactive: NCI-H23 lung 99.8% | NCI-H322M lung 103% | HOP-62 NSCLC 109% | NCI-H460 lung 99.7% | HOP-92 NSCLC 97.5% | NCI-H522 lung 93.3% | A549/ATCC NSCLC 92.8% | 786-0 renal 107%

O=C1/C(=C/c2ccccc2F)CNC/C1=C\c1ccccc1F
active: NCI-H23 lung -48.3% | HOP-62 NSCLC -63.6% | NCI-H460 lung -29.7% | NCI-H522 lung -61.1% | A549/ATCC NSCLC -11.1% | 786-0 renal -92.8%
inactive: NCI-H322M lung 14.8% | HOP-92 NSCLC 16.6%

COc1ccc(S(=O)(=O)c2ccc(C(N)=O)cc2)cc1NC(=O)c1[nH]c(C)c2c1CCCCC2=O
inactive: NCI-H23 lung 58.7% | NCI-H322M lung 68.5% | HOP-62 NSCLC 38.8% | NCI-H460 lung 70.3% | HOP-92 NSCLC 23.6% | NCI-H522 lung 42.7% | A549/ATCC NSCLC 87.7% | 786-0 renal 60%

CC(=O)OC[C@]1(C)C=C2C(=O)[C@](C)(O)C3(CC3)C(C)=C2[C@H]1OC(C)=O
inactive: NCI-H23 lung 75% | NCI-H322M lung 98.5% | HOP-62 NSCLC 53.7% | NCI-H460 lung 95.1% | HOP-92 NSCLC 122% | NCI-H522 lung 71.1% | A549/ATCC NSCLC 100% | 786-0 renal 87.8%

COc1ccc(/C=N/OCC(O)CN2CCC(O)CC2)cc1OC1CCCC1 (stereo unspecified)
inactive: NCI-H23 lung 106% | NCI-H322M lung 108% | HOP-62 NSCLC 103% | NCI-H460 lung 106% | HOP-92 NSCLC 98.2% | NCI-H522 lung 99.2% | A549/ATCC NSCLC 101% | 786-0 renal 102%

COc1cccc(OC)c1OC(=O)c1ccccc1
inactive: NCI-H23 lung 100% | NCI-H322M lung 109% | HOP-62 NSCLC 110% | NCI-H460 lung 102% | HOP-92 NSCLC 82.5% | NCI-H522 lung 95.5% | A549/ATCC NSCLC 96.5% | 786-0 renal 106%

NC(=O)c1cccc(-n2ccc3cc(NC(=O)Nc4ccc(Cl)c(Cl)c4)ccc32)n1
inactive: NCI-H23 lung 92.9% | NCI-H322M lung 96.7% | HOP-62 NSCLC 81.1% | NCI-H460 lung 75.4% | HOP-92 NSCLC 78% | NCI-H522 lung 68.2% | A549/ATCC NSCLC 74.4% | 786-0 renal 66.4%

COc1cccc2c(=O)c3c(sc12)c(NCCN(C)C)nc1ccccc13
active: NCI-H460 lung -53.1% | HOP-92 NSCLC -3.75% | A549/ATCC NSCLC 7.73%
inactive: NCI-H23 lung 32.4% | NCI-H322M lung 26.2% | HOP-62 NSCLC 27.2% | NCI-H522 lung 29.1% | 786-0 renal 28.7%

O=C(NC1CC1)c1cc2n(n1)CC(c1ccccc1)N2 (stereo unspecified)
inactive: NCI-H23 lung 100% | NCI-H322M lung 99% | HOP-62 NSCLC 102% | NCI-H460 lung 100% | HOP-92 NSCLC 85.3% | NCI-H522 lung 91.1% | A549/ATCC NSCLC 99.6% | 786-0 renal 101%

COc1cc(OCc2cccc(-c3ccc(C(O)c4nccs4)cc3)c2C)cc(OC)c1C=O (stereo unspecified)
inactive: NCI-H23 lung 42.1% | NCI-H322M lung 92.1% | HOP-62 NSCLC 47.9% | NCI-H460 lung 38.8% | HOP-92 NSCLC 62.5% | NCI-H522 lung 47.3% | A549/ATCC NSCLC 40.2% | 786-0 renal 48.2%

O=C(c1cnn2c1NC(c1ccc(F)cc1)C2)N1CCCCC1 (stereo unspecified)
inactive: NCI-H23 lung 105% | NCI-H322M lung 112% | HOP-62 NSCLC 92.1% | NCI-H460 lung 105% | HOP-92 NSCLC 97% | NCI-H522 lung 93.3% | A549/ATCC NSCLC 98.2% | 786-0 renal 106%

CCCN1CCN(c2ccc3nc(-c4ccc5nc(-c6ccc(C(F)(F)F)cc6)[nH]c5c4)[nH]c3c2)CC1
inactive: HOP-92 NSCLC 63%
active: NCI-H23 lung -77.1% | NCI-H322M lung -95.7% | HOP-62 NSCLC -62.6% | NCI-H460 lung -88.5% | NCI-H522 lung -43.4% | A549/ATCC NSCLC -65.1% | 786-0 renal -90.2%

CCN1CCN(c2nc3ccccc3c3c(=O)c4cc(F)ccc4sc23)CC1
inactive: NCI-H23 lung 85.6% | NCI-H322M lung 81.2% | HOP-62 NSCLC 73.2% | NCI-H460 lung 38.5% | HOP-92 NSCLC 40.2% | NCI-H522 lung 76.7% | A549/ATCC NSCLC 58.4% | 786-0 renal 60.6%

COc1cc(/C=C/C(=O)CC(=O)/C=C/c2cc(Br)c(OC)c(OC)c2)cc(Br)c1OC
inactive: NCI-H23 lung 100% | NCI-H322M lung 97.6% | HOP-62 NSCLC 93.1% | NCI-H460 lung 109% | HOP-92 NSCLC 93.7% | NCI-H522 lung 92.8% | A549/ATCC NSCLC 96.1% | 786-0 renal 94.3%

COc1ccc(/C=N\N2CCOCC2)cc1OC1CCCC1
inactive: NCI-H23 lung 99% | NCI-H322M lung 107% | HOP-62 NSCLC 97% | NCI-H460 lung 105% | HOP-92 NSCLC 93.1% | NCI-H522 lung 95.6% | A549/ATCC NSCLC 99.8% | 786-0 renal 93.6%

O=C(N/N=C/c1ccc2c(c1)OCO2)c1cnn2c1NC(c1ccccc1)C2 (stereo unspecified)
inactive: NCI-H23 lung 57.1% | NCI-H322M lung 59.6% | HOP-62 NSCLC 60.5% | NCI-H460 lung 30.1% | HOP-92 NSCLC 73.7% | NCI-H522 lung 45.7% | A549/ATCC NSCLC 45% | 786-0 renal 78.9%

Cc1ccc(S(=O)(=O)N2CCc3ccc(O)c4c3C2CCc2ccccc2-4)cc1 (stereo unspecified)
inactive: NCI-H23 lung 95.9% | NCI-H322M lung 99.1% | HOP-62 NSCLC 106% | NCI-H460 lung 108% | HOP-92 NSCLC 116% | NCI-H522 lung 82.4% | A549/ATCC NSCLC 102% | 786-0 renal 100%

Cc1cccc2c(=O)c3c(sc12)c(NCCNCCO)nc1ccccc13
inactive: NCI-H23 lung 55.3% | NCI-H322M lung 37.7% | HOP-62 NSCLC 22.6% | HOP-92 NSCLC 33.1% | NCI-H522 lung 29.1% | A549/ATCC NSCLC 37.7% | 786-0 renal 52.9%
active: NCI-H460 lung 9.95%

C[C@]1(CO)C[C@@H](O)C[C@]2(C)[C@@H]1CC[C@@]13C[C@@H]4[C@@H](C[C@H]12)[C@]4(C)C3
inactive: NCI-H23 lung 108% | NCI-H322M lung 103% | HOP-62 NSCLC 101% | NCI-H460 lung 104% | HOP-92 NSCLC 103% | NCI-H522 lung 101% | A549/ATCC NSCLC 102% | 786-0 renal 104%

Cc1cccc2c(=O)c3c(sc12)c(NCCCN)nc1ccccc13
inactive: NCI-H23 lung 47.8% | NCI-H322M lung 43.2% | HOP-92 NSCLC 31.5% | NCI-H522 lung 13.2% | A549/ATCC NSCLC 14.5% | 786-0 renal 52.9%
active: HOP-62 NSCLC 9.12% | NCI-H460 lung -52.7%

From PubChem BioAssay (NCI)
